The supplement of paper PMC6555819

Legend:
Experiment in all cases: PBM binding z-score (relative to random genomic background probes); higher = stronger binding; sequences stand for … in GC…GCGATTGACAGCGTAGAATGAAGG
[1] = system: FXR:RXRa (NR concentration 270 nM, RXRa partner concentration 90 nM)
Outline: (§1)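 For binding z-scores, the reference was random background probes on custom Agilent 4×180K protein-binding microarrays. These arrays were incubated 1 h with ligand-free nuclear receptor dimers in PBS pH 7.4, 2% milk, 0.02% Triton X-100, 1 mM DTT, 0.2 mg/mL BSA and 0.4 mg/ml salmon testes DNA. Fluorescence was scanned after antibody detection of each partner (one per run) and regression-normalized.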

[2] = system: LXRa:RXRa (NR concentration 270 nM, RXRa partner concentration 90 nM)
Outline: as §1

[3] = system: LXRa homodimer (NR concentration 270 nM)
Outline: as §1

[4] = system: LXRb:RXRa (NR concentration 270 nM, RXRa partner concentration 90 nM)
Outline: as §1

[5] = system: LXRb homodimer (NR concentration 270 nM)
Outline: as §1

[6] = system: PPARa:RXRa (NR concentration 270 nM, RXRa partner concentration 90 nM)
Outline: as §1

[7] = system: PPARg:RXRa (NR concentration 180 nM, RXRa partner concentration 90 nM)
Outline: as §1

[8] = system: PPARg:RXRa 270nM:90nM, anti-RXR (NR concentration 270 nM, RXRa partner concentration 90 nM)
Outline: as §1

[9] = system: PPARg:RXRa 30nM:10nM, anti-RXR (NR concentration 30 nM, RXRa partner concentration 10 nM)
Outline: as §1

[10] = system: PPARg:RXRa 90nM:30nM, anti-RXR (NR concentration 90 nM, RXRa partner concentration 30 nM)
Outline: as §1

Sequence: CCTTACGGGTCATTCCAGGTTATAGCATCGGAGT
- PBM binding z-score [1]: 6.28
- PBM binding z-score [2]: 7.32
- PBM binding z-score [3]: 2.01
- PBM binding z-score [4]: 4.7
- PBM binding z-score [5]: 0.548
- PBM binding z-score [6]: 4.94
- PBM binding z-score [7]: 3.32
- PBM binding z-score [8]: 4.21
- PBM binding z-score [9]: 1.14
- PBM binding z-score [10]: 2.4

Sequence: CGTCCAAGGTCTATGCTAGGTCAGTGAAAGCATT
- PBM binding z-score [1]: 0.1
- PBM binding z-score [2]: 5.48
- PBM binding z-score [3]: 0.995
- PBM binding z-score [4]: 2.27
- PBM binding z-score [5]: -0.26
- PBM binding z-score [6]: 0.535
- PBM binding z-score [7]: -0.39
- PBM binding z-score [8]: -0.288
- PBM binding z-score [9]: -0.641
- PBM binding z-score [10]: -0.388

Sequence: CCTGACGGGTCACGAGGTTATAGCACGACGAGCG
- PBM binding z-score [1]: 5.64
- PBM binding z-score [2]: 4.17
- PBM binding z-score [3]: 0.355
- PBM binding z-score [4]: 3.29
- PBM binding z-score [5]: -0.286
- PBM binding z-score [6]: 5.34
- PBM binding z-score [7]: 5.73
- PBM binding z-score [8]: 5.6
- PBM binding z-score [9]: 1.87
- PBM binding z-score [10]: 3.91

Sequence: TCTCGGAGGACACGTAGGTCAGAGCTTTCCAGAG
- PBM binding z-score [1]: 0.6
- PBM binding z-score [2]: 0.395
- PBM binding z-score [3]: -0.0787
- PBM binding z-score [4]: 0.22
- PBM binding z-score [5]: -0.976
- PBM binding z-score [6]: 1.09
- PBM binding z-score [7]: 0.109
- PBM binding z-score [8]: 1.13
- PBM binding z-score [9]: 2.08
- PBM binding z-score [10]: 1.61

Sequence: TCACATAGGTAAAGGTGAAAGTCGAACGATATGA
- PBM binding z-score [1]: 1.25
- PBM binding z-score [2]: 1.8
- PBM binding z-score [3]: 0.139
- PBM binding z-score [4]: 1.69
- PBM binding z-score [5]: -0.00674
- PBM binding z-score [6]: 3.07
- PBM binding z-score [7]: 2.67
- PBM binding z-score [8]: 3.48
- PBM binding z-score [9]: 4.04
- PBM binding z-score [10]: 3.75

Sequence: TCTAGTTGGTCACGGAGATCACACACGACGGGTA
- PBM binding z-score [1]: 0.323
- PBM binding z-score [2]: 0.174
- PBM binding z-score [3]: 0.394
- PBM binding z-score [4]: 0.575
- PBM binding z-score [5]: 0.153
- PBM binding z-score [6]: 0.929
- PBM binding z-score [7]: 1.16
- PBM binding z-score [8]: 2.06
- PBM binding z-score [9]: 2.93
- PBM binding z-score [10]: 2.31

Sequence: CTTCAAAGTTCAACTAAGGTAACGTAAAGCACGC
- PBM binding z-score [1]: 7.28
- PBM binding z-score [2]: 6.39
- PBM binding z-score [3]: 5.24
- PBM binding z-score [4]: 4.06
- PBM binding z-score [5]: 2.56
- PBM binding z-score [6]: 5.12
- PBM binding z-score [7]: 3.32
- PBM binding z-score [8]: 4.03
- PBM binding z-score [9]: 1.49
- PBM binding z-score [10]: 3.06

Sequence: GCAAGCAGGCCATTTGGGTCACTCAATGACGGGC
- PBM binding z-score [1]: 0.00635
- PBM binding z-score [2]: -0.402
- PBM binding z-score [3]: -0.429
- PBM binding z-score [4]: -0.137
- PBM binding z-score [5]: -0.801
- PBM binding z-score [6]: 1.34
- PBM binding z-score [7]: 0.661
- PBM binding z-score [8]: 0.661
- PBM binding z-score [9]: -0.408
- PBM binding z-score [10]: 0.131

Sequence: ATATGTAGGTTATCGGGTCATTTAGTTTGCGCAT
- PBM binding z-score [1]: 3.57
- PBM binding z-score [2]: 3.18
- PBM binding z-score [3]: 2.41
- PBM binding z-score [4]: 3.28
- PBM binding z-score [5]: 1.19
- PBM binding z-score [6]: 4.9
- PBM binding z-score [7]: 7.59
- PBM binding z-score [8]: 6.1
- PBM binding z-score [9]: 3.69
- PBM binding z-score [10]: 5.91

Sequence: ACTATTAGTTGACTGAGGGCAACCGATACGACGC
- PBM binding z-score [1]: 0.492
- PBM binding z-score [2]: 0.678
- PBM binding z-score [3]: 0.199
- PBM binding z-score [4]: 0.459
- PBM binding z-score [5]: 0.656
- PBM binding z-score [6]: 0.506
- PBM binding z-score [7]: 0.804
- PBM binding z-score [8]: 0.0428
- PBM binding z-score [9]: 0.173
- PBM binding z-score [10]: 0.117

Sequence: CCTTACGGGTCTCGAGGTTATAGCACGACGAGCG
- PBM binding z-score [1]: 0.0293
- PBM binding z-score [2]: 0.421
- PBM binding z-score [3]: -0.197
- PBM binding z-score [4]: 0.31
- PBM binding z-score [5]: -0.922
- PBM binding z-score [6]: 1.15
- PBM binding z-score [7]: 0.785
- PBM binding z-score [8]: 0.313
- PBM binding z-score [9]: -0.359
- PBM binding z-score [10]: -0.392

Sequence: CCGACTGCGGCAGAAAGGTTACCATACCATCCGG
- PBM binding z-score [1]: 0.417
- PBM binding z-score [2]: 0.665
- PBM binding z-score [3]: -0.0134
- PBM binding z-score [4]: 1.08
- PBM binding z-score [5]: -0.692
- PBM binding z-score [6]: 1.85
- PBM binding z-score [7]: 1.33
- PBM binding z-score [8]: 2.53
- PBM binding z-score [9]: 0.645
- PBM binding z-score [10]: 2.19
